# Screening data as filed in PubChem.
# KCNQ2 block: KCNQ2 (rat) channel inhibition; O88943; CHO-K1 KCNQ2, FluxOR thallium flux, 20 min; stronger effect = lower value; B-score at 10 µM; 310,000 compounds, 1.1% hits;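 active means fluorescence ratio B-score at most minus 3 library SDs, with starting brightness B-score within 2 library SDs, cut at about -5.5 in these data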
# Target sequence (O88943 whole entry, looked up): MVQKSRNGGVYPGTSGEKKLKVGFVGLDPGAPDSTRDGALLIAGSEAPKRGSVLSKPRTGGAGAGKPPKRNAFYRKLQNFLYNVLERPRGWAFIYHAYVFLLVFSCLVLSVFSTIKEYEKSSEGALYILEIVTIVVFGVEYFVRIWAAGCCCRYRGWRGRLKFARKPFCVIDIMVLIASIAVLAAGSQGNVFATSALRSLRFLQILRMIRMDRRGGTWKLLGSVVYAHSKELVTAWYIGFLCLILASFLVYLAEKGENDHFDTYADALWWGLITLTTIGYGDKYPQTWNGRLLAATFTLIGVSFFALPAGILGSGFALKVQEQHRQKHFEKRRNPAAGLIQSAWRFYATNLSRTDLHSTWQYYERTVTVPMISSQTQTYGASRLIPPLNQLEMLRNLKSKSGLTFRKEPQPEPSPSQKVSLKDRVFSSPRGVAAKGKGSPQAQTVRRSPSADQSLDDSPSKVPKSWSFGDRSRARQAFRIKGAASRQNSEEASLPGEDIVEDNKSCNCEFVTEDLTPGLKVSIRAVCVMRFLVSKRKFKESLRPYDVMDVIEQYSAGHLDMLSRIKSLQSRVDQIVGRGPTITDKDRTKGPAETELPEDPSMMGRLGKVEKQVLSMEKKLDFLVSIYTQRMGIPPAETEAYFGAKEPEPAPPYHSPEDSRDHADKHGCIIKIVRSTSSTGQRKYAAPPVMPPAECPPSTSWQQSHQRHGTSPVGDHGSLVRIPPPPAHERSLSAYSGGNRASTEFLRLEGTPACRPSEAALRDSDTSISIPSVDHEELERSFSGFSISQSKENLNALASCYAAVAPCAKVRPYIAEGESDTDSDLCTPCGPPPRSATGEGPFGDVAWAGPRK
# KCNQ2 pot: potentiators of rat KCNQ2 potassium channel; 310,000 compounds, 0.54% hits; B-score at 10 µM; CHO-K1 KCNQ2, FluxOR thallium flux fluorescence; stronger effect = higher value; O88943; AID 2239;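 active means fluorescence ratio B-score at least 3 SD of library B-scores, with initial fluorescence B-score within 3 of them, cut at about 5.3 in these data; same plate scores as AID 2156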;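 further: B-score of peak minus minimum over baseline fluorescence ratio after K+ and Tl+ stimulus; positive B-score means potentiation of KCNQ2 with more thallium influx and brighter signal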
# Hits are given with their value; – = inactive; · = no result shown. Rows were chosen to be rich in hits. Some 1.6% of all compounds tested hit in one or more screens of this group.
SMILES,KCNQ2 block,KCNQ2 pot
Cc1cc(SCC(=O)NC2CCCC2)nc2ccccc12,–,·
Cc1ccc(S(=O)(=O)N(CC(=O)Nc2ccccc2-c2ccccc2)c2ccc(C)cc2C)cc1,-6,–
CCOC(=O)N1CCN(C(=O)c2cc3ccc(OC)cc3[nH]2)CC1,–,–
COc1ccc(C)cc1NC(=O)CN1C(=O)COc2ccc(S(=O)(=O)N3CCC(C)CC3)cc21,–,·
Cc1c(NC(=O)CN2C(=O)NC(C)(c3ccc(Cl)cc3)C2=O)c(=O)n(-c2ccccc2)n1C (centres undefined),–,–
Cc1[nH]c2ccc(C(=O)N3CCN(c4ccccc4Cl)CC3)cc2c1C,-6.5,–
O=C(CCC(=O)N1CCOc2ccc(Cl)cc21)NCCCN1CCN(c2ccccc2F)CC1,–,–
CCOCc1cn(CC(=O)c2ccc(Cl)cc2)c(C)nc1=N,–,–
Cc1sc2ncnc(SCC(=O)N3CCCCC3)c2c1C,–,–
CC1(C)CC(=O)C(=Cc2cn(CCC#N)nc2-c2ccc(F)cc2)C(=O)C1,–,6.51
O=C(NC1=NCCS1)c1cc(-c2cccc(Br)c2)nc2ccccc12,–,·
Cc1cc(C(=O)N/N=C/c2ccc(-c3cccc(Cl)c3)o2)n[nH]1,–,–
CN(CC(=O)Nc1cccc(F)c1)C(=O)c1ccccc1CCc1ccccc1,-6.2,–
CCOc1c(C)cnc2c1c(=O)n(Cc1ccccc1Cl)c(=O)n2C,–,·
CC(C)(C)N(NC(=O)OCc1ccccc1)C(=O)c1ccccc1,–,·
C=C(C)c1cccc(C(C)(C)NC(=O)Nc2cc(C)ccc2OC)c1,–,–
COc1ccc(CN(C)CC(=O)Nc2cccc3ccccc23)cc1F,-5.8,–
C[C@@H](C(=O)NCCc1ccc(F)cc1)N1C(=O)N2CCc3c([nH]c4ccccc34)[C@@]2(C)C1=O,-6.3,–
CCCSC1=C(C#N)C(c2cccs2)C(C(=O)Nc2ccccc2)=C(C)N1 (centres undefined),-8.8,–
CC(C)n1c(=S)[nH]c2ccccc2c1=O,–,–
COc1ccccc1C(=O)NNC(=S)NC(=O)c1cccs1,–,·
Cc1cc(=O)[nH]c2ccccc12,–,·
CCc1c(C)sc(NC(=O)c2ccoc2C)c1C(N)=O,–,–
CC1=CC(C)(C)N(C(=O)CSc2nnc(N)s2)c2cc(C)c(C)cc21,–,–
O=C(Nc1c2c(nn1-c1ccc([N+](=O)[O-])cc1)CS(=O)(=O)C2)c1ccco1,–,–
SMILES,KCNQ2 block,KCNQ2 pot
Cc1ccccc1C(=O)Nc1ccccc1NC(=O)c1ccccc1Br,–,·
CCN(Cc1ccccc1)C(=O)CSc1nc(C)cc(=O)[nH]1,–,·
CSCC[C@H](NS(=O)(=O)c1ccc(C)cc1)C(=O)N1CCC(C(=O)N[C@H](C(=O)O)c2ccccc2)CC1,–,–
Cc1c(NC(=O)COc2cccc(Cl)c2Cl)c(=O)n(-c2ccccc2)n1C,–,–
Cn1ncc(C#N)c1/N=C/N(Cc1ccccc1)Cc1ccccc1,-5.7,–
COc1cc(CNCCc2ccccc2F)ccc1OCc1ccc(Cl)nc1,–,–
COc1cccc2c1Oc1ncccc1N(C(=O)CCC(=O)NCc1cccc(C)c1)C2,–,·
CCCCc1nnc(NC(=O)c2ccc3[nH]c(=O)c(=O)[nH]c3c2)s1,–,–
CN(C)CCCNC(=O)c1ccccn1,–,–
Cc1ccc(N2CCN(S(=O)(=O)N3CCOCC3)CC2)cc1C,–,–
CN1CCN(S(=O)(=O)c2cccs2)CC1,–,–
Clc1ccc(Cn2cccn2)cn1,–,–
Cc1cc(F)ccc1S(=O)(=O)N1CCCOC1CNC(=O)C(=O)NCCCN1CCOCC1 (centres undefined),–,·
COc1ccc(CCNc2nc(C)nc3c2oc2ccccc23)cc1OC,-5.63,–
CN(CCOc1ccc(Br)cc1)C(=O)CNC(=O)c1ccc2ccccc2c1,-6.5,–
COc1ccc(CCNC(=O)CCOc2ccc(C(C)(C)C)cc2)cc1OC,–,–
COc1ccc(NC(=O)[C@H](C)NC(=O)C2CCN(S(=O)(=O)c3ccc(C)cc3)CC2)cc1,–,–
COc1ccc(C(=O)NC(=S)Nc2ccc3[nH]c(=O)[nH]c3c2)c(OC)c1,–,·
Cc1ccc(C)c(OCC(=O)N/N=C/c2c(C)nn(-c3ccccc3)c2Cl)c1,-7.4,–
N#CC1=C(SCC(=O)NCc2ccccc2)NC(=O)CC1c1ccco1 (centres undefined),–,–
CCOC(=O)Cn1ccc(NC(=O)COc2ccc(F)cc2F)n1,–,·
O=C(O)c1ccccc1NC(=S)NC(=O)c1sc2ccccc2c1Cl,–,–
CCN(CC(=O)NCc1ccc(Cl)cc1)C(=O)CSc1ccc(Br)cc1,–,·
Cc1ccc(S(=O)(=O)NCCC(=O)N2CCC(C(N)=O)CC2)cc1C,–,–
O=C(O)c1cc2ncc(CCO)cn2n1,–,·
SMILES,KCNQ2 block,KCNQ2 pot
CCc1nn2cc(C(=O)c3cc(Cl)ccc3O)cnc2c1-c1ccc(F)cc1,-5.6,–
Cc1cccc(/C=C/c2onc(C)c2S(=O)(=O)N2CCC(C(=O)N3CCCCCC3)CC2)c1,-6,–
O=c1cc2oc3cc(O)c(O)cc3c(-c3ccccc3[N+](=O)[O-])c-2cc1O,–,–
CCOC(=O)N1CCC(NC(=O)CC2C(=O)NCCN2Cc2ccccc2F)CC1 (centres undefined),–,·
N#Cc1ccccc1NC(=O)COC(=O)c1ccc(F)cc1F,–,–
CN(Cc1ccc(N(C)C)cc1)C(=O)c1cc2ccccc2o1,–,·
O=C(CCCc1nc(-c2ccccc2Cl)no1)NC1CCCC1,–,·
Cc1ccccc1NC(=O)C1C2/C=C\CCCCC21 (centres undefined),–,5.4
CSCC[C@H](NC(=O)OC(C)(C)C)c1nnc(SCc2cccc(F)c2)o1,–,·
CC1CC(C)(C)N(C(=O)CSc2ccc(-c3ccc(F)cc3)nn2)c2ccccc21 (centres undefined),-5.67,–
COCCNC(=O)c1ccccc1NC(=O)c1ccc(Cl)c(S(=O)(=O)Nc2ccc(C)cc2C)c1,–,·
O=C(NNC(=S)NC(=O)c1sc2ccccc2c1Cl)c1ccc(Cl)cc1,–,13
O=C(c1cnn2c(C(F)(F)F)cc(-c3ccco3)nc12)N1CCc2ccccc2C1,-7,–
CC1(C)CN=C(N(C(=O)Nc2ccccc2)c2ccccc2F)S1,–,·
COc1cccc(-c2cc3nc4c(c(NCC(C)(C)CN(C)C)n3n2)CCCC4)c1,-7.7,–
Cc1ccc(-c2cc(C(F)F)n3ncc(C(=O)N4CCN(c5cccc(C)c5C)CC4)c3n2)cc1,-6.4,–
COC(=O)c1ccc(-n2c(C)ccc2-c2ccccc2)cc1,-6.6,–
Cc1cccc(NC(=O)C(CCC(N)=O)NC(=O)OCc2ccccc2)c1 (centres undefined),–,·
COc1ccc(S(=O)(=O)N/N=c2\oc3c(OC)cccc3cc2S(=O)(=O)c2ccc(C)cc2)cc1OC,–,·
O=C(O)c1cc(N/N=C/C(Cl)=C/c2ccccc2)ccc1Cl,–,5.3
CC(C)(C)NC(=O)CSc1nnc(-c2ccccn2)n1Cc1ccccc1,–,8.1
